In the library only some 2.4% were active in any assay of this set; here they are far more common.
FEN1 inhibitor: qHTS Assay for the Inhibitors of Human Flap endonuclease 1 (FEN1); P39748; Recombinant FEN1 flap cleavage, fluorescence, 15 min; Potency, µM (series often up to 114 µM), for inactives: at the top dose activity change, negative = inhibition, usual class: inhibitors; actives 0.35% (n = 390,000); AID 588795, 2011; note: % is set by controls: 0 for no effect and ±100 for the full control effect; nearly all actives have a fitted effect of over 65% in size
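Reaction started by adding substrate (50 nM final) to 10 nM enzyme after 15 min room-temperature compound preincubation. Reads at 0 and 15 min, with data normalized and fitted to a four-parameter Hill equation.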
POLH inh: qHTS for Inhibitors of Polymerase Eta. actives 1.2% (n = 390,000). recombinant Pol eta, fluorescent DNA replication assay. DNA polymerase eta (Homo sapiens), Q9Y253. Potency, µM (doses to about 114 µM), for inactives: at the highest dose activity change, negative = inhibition, hits mostly inhibitors; note: % is set by controls: 0 for no effect and ±100 for the full control effect
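Pol eta at 10 nM preincubated with compounds 15 min at room temperature; reaction started with fluorescent substrate (50 nM final) and read kinetically at 0 and 10 min.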
POLK inh: qHTS for Inhibitors of Polymerase Kappa | DNA polymerase kappa (Homo sapiens), Q9UBT6 | purified Pol kappa, fluorescent DNA synthesis assay, 10 min | Potency, µM (series often up to 107 µM), inactives show top-dose activity, negative = inhibition, most hits filed as inhibitors | actives 0.53% (n = 400,000) | AID 588579, 2011; note: % is set by controls: 0 for no effect and ±100 for the full control effect
Target sequence (Q9UBT6 whole entry, looked up): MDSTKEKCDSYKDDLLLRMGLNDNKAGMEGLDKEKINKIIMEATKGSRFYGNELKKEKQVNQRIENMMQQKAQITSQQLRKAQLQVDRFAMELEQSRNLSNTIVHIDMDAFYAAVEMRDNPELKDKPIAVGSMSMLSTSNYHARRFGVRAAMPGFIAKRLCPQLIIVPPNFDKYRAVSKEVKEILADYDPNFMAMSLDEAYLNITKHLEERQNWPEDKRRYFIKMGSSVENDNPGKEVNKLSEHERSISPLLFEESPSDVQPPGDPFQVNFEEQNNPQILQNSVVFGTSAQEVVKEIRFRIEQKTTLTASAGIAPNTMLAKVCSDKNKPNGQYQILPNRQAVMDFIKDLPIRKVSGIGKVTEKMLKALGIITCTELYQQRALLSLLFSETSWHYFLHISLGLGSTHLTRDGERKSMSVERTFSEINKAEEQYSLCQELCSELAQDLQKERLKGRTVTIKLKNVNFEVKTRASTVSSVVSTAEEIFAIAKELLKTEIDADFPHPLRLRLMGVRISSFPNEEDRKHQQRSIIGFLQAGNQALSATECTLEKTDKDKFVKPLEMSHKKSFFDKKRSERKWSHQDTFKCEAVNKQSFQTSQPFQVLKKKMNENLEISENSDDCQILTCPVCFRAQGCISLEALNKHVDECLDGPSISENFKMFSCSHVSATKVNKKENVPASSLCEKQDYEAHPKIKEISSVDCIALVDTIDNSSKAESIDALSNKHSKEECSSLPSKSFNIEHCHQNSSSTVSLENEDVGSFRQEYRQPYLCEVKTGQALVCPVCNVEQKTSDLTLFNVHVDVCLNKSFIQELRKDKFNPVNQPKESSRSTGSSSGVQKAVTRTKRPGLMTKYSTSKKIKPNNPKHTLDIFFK
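10 nM Pol kappa was preincubated with compounds for 15 min at room temperature. Reaction started with 50 nM (final) substrate. Fluorescence read kinetically at 0 and 10 min.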
Pol beta inh: qHTS Assay for Inhibitors of DNA Polymerase Beta; P06746; Pol beta primer extension/strand displacement, fluorescence kinetic; Potency, µM (highest dose often 114 µM), for inactives: at the highest dose activity change, negative = inhibition, hits mostly inhibitors; actives 1.3% (n = 340,000); AID 485314, 2010; note: % is set by controls: 0 for no effect and ±100 for the full control effect
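Pol beta (10 nM) was preincubated with compound for 15 min at room temperature. The reaction was then started with 50 nM substrate and read immediately and after a further 10 min at room temperature.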
WRN inhibitor: qHTS for Inhibitors of WRN Helicase; Bifunctional 3'-5' exonuclease/ATP-dependent helicase WRN (Homo sapiens), Q14191; WRN helicase unwinding, fluorescent forked duplex, kinetic; Potency, µM (top dose mostly 114 µM), inactives show at the highest dose activity change, negative = inhibition, usual class: inhibitors; actives 0.46% (n = 360,000); note: % is set by controls: 0 for no effect and ±100 for the full control effect; nearly all actives have a fitted effect of over 55% in size
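WRN at 20 nM final preincubated with compound 15 min at room temperature; reaction started with 100 nM fluorophore/quencher forked duplex oligonucleotide and 2 mM ATP final. Unwinding followed kinetically by red fluorescence (ex 525, em 598 nm).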
POLI inh: qHTS for Inhibitors of Polymerase Iota; Pol iota fluorescent replication assay, 10 min; Potency, µM (titrated, usually from 115 µM), inactives show at the highest dose activity, negative = inhibition, usual class: inhibitors; actives 1% (n = 390,000); AID 588590, 2011
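Pol iota at 10 nM preincubated 15 min with compounds at room temperature; reaction started with fluorescent substrate, 50 nM final. Fluorescence read kinetically at 0 and 10 min; buffer-only wells as negative control.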
Starred values were filed as active, the others as inactive; ? = inconclusive; nt = no result shown; [ ] = remark or other dose. Calls come from the whole dose curve; as a rule, active = well fitted curve in the direction sought with a large enough effect; inconclusive = small, poorly fitted or top-dose-only effect, or another doubt; inactive = no such curve, though single readings can be large; an effect the other way counts as inactive or inconclusive. Potency is the fitted concentration of half-maximal effect.

SMILES | FEN1 inhibitor | POLH inh | POLK inh | Pol beta inh | WRN inhibitor | POLI inh
CC(=O)c1c(C)nc(-c2ccc(Cl)cc2)nc1N | 13% | -12% | -5% | 1% | 1% | 50%
CCCCCC(=O)Cc1cc(O)cc(O)c1C(=O)Oc1cc(CC(=O)CCCCC)c(C(=O)O)c(OC)c1 | nt | nt | -11%[60.1 µM] | nt | nt | nt
Cc1ccc(S(=O)(=O)N2CCN(C(=O)/C=C/c3ccco3)CC2)cc1 | 6% | 79µM* | -30% | 20µM* | -32% | 47%
O=c1ccc2c(OCCCCc3ccccc3)c3ccoc3cc2o1 | nt | -8%[57.1 µM] | -8%[60.1 µM] | 3%[57.1 µM] | nt | 2%[58.9 µM]
COC(=O)c1ccc(/C=C2\CCn3c2nc2cc(C(=O)O)ccc2c3=O)cc1 | -2% | -3% | -3% | 7% | -7%[57.1 µM] | ?
COc1cc2c(cc1OC)C(c1oc(-c3ccc(-c4cc(Cl)ccc4Cl)o3)cc1C)=NCC2 | -5% | nt | -6% | nt | nt | -2%
O=C(CC1CCCCC1)N1CCCC(c2nc(-c3ccc(S(=O)(=O)N4CCCC4)cc3)no2)C1 (configuration not stated) | -20% | ? | -6%[60.1 µM] | 35µM* | -26% | ?
O=C(Cc1ccccc1)Nc1ccc(C(=O)Nc2ccc(O)cc2)cc1 | 6% | -22% | -5% | -17% | -12% | 19%
COc1ccc(-c2c[n+]3c4n2CCCCC4=C(c2ccc(Br)cc2)C3)cc1 | 1% | 1% | -2% | 25µM* | -14% | ?
CC1=C(c2ccc(C)cc2)S(=O)(=O)NC1=NCc1ccccc1Cl | 16% | -2% | 4% | -11% | nt | 18%
CCc1nnc(N/N=C/c2ccc(-c3ccc([N+](=O)[O-])cc3)o2)n1N | -23% | -21% | -4% | -26% | -9%[11.6 µM] | 32µM*
CC(=O)c1cc(-c2ccc(F)cc2)n(CCC(=O)NCc2ccccc2C)c1C | -5% | -2% | -3% | 25% | nt | 7%
CC(C)CNC(=O)c1cccc2c(-c3cccc(C(N)=O)c3)coc12 | nt | nt | nt | nt | -3% | nt
O=c1cc(O)c2c(=O)n(Cc3ccccc3)c3ccccc3c2o1 | ? | ? | -8% | 25µM* | ? | ?
CCOC(=O)C1=C(C)N=C2c3ccccc3C(=O)C2C1c1ccc(Cl)cc1 (configuration not stated) | -22% | -11% | -18% | 9% | -21% | 12%
COc1ccc(S(=O)(=O)N2CCCCC2)cc1C(=O)Nc1cccc(C(F)(F)F)c1 | 5% | -24% | 0%[60.1 µM] | 1% | nt | 11%
Cn1ccnc1SCC(=O)Nc1sccc1C#N | -4% | ? | ? | 32µM* | -9%[57.1 µM] | ?
Cc1ccc2scc(N3CCCCC3)c(=O)c2c1 | -7% | -17% | -6%[60.1 µM] | 17% | nt | -3%
Cc1[nH][nH]c(=O)c1C(c1c(C)[nH][nH]c1=O)c1cn(C)c2ccccc12 | ? | -18% | -7% | 0% | -10% | 2.5µM*
CCCS(=O)(=O)N1CCN(S(=O)(=O)c2ccccc2[N+](=O)[O-])CC1 | -1% | 0% | 5% | 3% | 5% | 24%
COc1cc(-c2cnc3c(NC(C)=O)cc(-c4cccc(C(=O)NCCO)c4)cn23)cc(OC)c1OC | nt | nt | nt | nt | -3% | nt
CC1=NN(c2cccc(Cl)c2)C(=O)C1 | 5% | -16% | -20% | 1% | -19%[57.1 µM] | 3.5µM*
CC(/C=C1\SC(=S)N(CCCC(=O)Nc2ccc(C(=O)O)cc2)C1=O)=C\c1ccccc1 | -4% | 32µM* | -27% | ? | -12%[11.6 µM] | ?
N#C/C(=C\c1ccc(Sc2ccccc2)o1)c1nc2ccccc2[nH]1 | ? | ? | -30% | 40µM* | ? | -4%
O=C(NCc1ccc2c(c1)CCN2C(=O)c1ccncc1)c1cccc(F)c1 | 4% | 3% | -5%[60.1 µM] | 17% | nt | 13%
SMILES | FEN1 inhibitor | POLH inh | POLK inh | Pol beta inh | WRN inhibitor | POLI inh
Nc1scc2c(C(=O)N/N=C/c3ccc(Cl)cc3)nn(-c3ccccc3)c(=O)c12 | 0% | -5% | ? | 23% | -8%[57.1 µM] | 6.3µM*
Cn1ccc(C(=O)Nc2sc3c(c2C#N)CCC3)n1 | 1% | 79µM* | -30% | -26% | -8%[11.6 µM] | ?
CCN(CC)S(=O)(=O)c1ccc2c(c1)N(CC(=O)Nc1cccc(C(C)=O)c1)C(=O)CO2 | 12% | nt | -4% | 10% | nt | 3%
COC(=O)c1[nH]c2c(c1C)C(=O)CC(c1ccc(C)cc1)C2 (configuration not stated) | -1% | ? | 3% | 32% | -21%[57.1 µM] | 17%
O=C(O)c1ccccc1-n1cccc1C(=O)O | 3% | 40µM* | -25% | 25µM* | -1%[11.6 µM] | ?
O=C1Nc2c(Cl)cccc2C1=O | nt | nt | nt | nt | -3% | nt
Cc1ccc(-c2ccc(CN3C(C(C)C)C(=O)N(Cc4cn(Cc5ccco5)nn4)CCS3(=O)=O)cc2)cc1 (configuration not stated) | nt | 0% | nt | nt | -9% | nt
C=Cc1ccc(Cn2c(C)c(C(=O)NCc3cccc(C)c3)sc2=O)cc1 | nt | nt | nt | nt | -13%[57.1 µM] | nt
Cc1ccnc(NC(=O)CCC(=O)c2cccs2)c1 | 0% | ? | ? | nt | -31% | 20µM*
O=C(O)COc1ccc(Br)cc1/C=N/O | -5% | 11µM* | -27% | 25µM* | -9%[57.1 µM] | ?
COc1ccccc1Nc1cc(C(=O)NCc2cccs2)c2ccccc2n1 | 3% | -10% | -13% | -26% | nt | -16%
CC(=O)c1c(C)oc2c1cc(NS(=O)(=O)c1ccc(Cl)c(C)c1)c1ccccc12 | -9% | 5% | 3% | 48% | nt | 46%
COc1cc2nc(Nc3ccc(C)c(C)c3)nc(N)c2cc1OC | ? | ? | -7% | ? | ? | 8%
NC(=O)c1ccc([N+](=O)[O-])cc1SCc1ccccc1 | -2% | ? | ? | 40µM* | -30% | ?
CCCCC(=O)Nc1sc2c(c1-c1nc3ccccc3s1)CCN(C(C)=O)C2 | nt | nt | nt | -2% | nt | nt
COc1ccc(N(C)S(=O)(=O)c2c(C)[nH]c(=O)[nH]c2=O)c(OC)c1 | 0% | -13% | -7% | 3% | -2% | 89µM*
O=C(CNC(=O)c1ccc(F)cc1)N/N=C/c1cc(Br)ccc1OC(=O)/C=C/c1ccco1 | 15% | 56µM* | -19% | ? | -10%[11.6 µM] | ?
CCCCCNC(=O)c1ccc2c(=O)[nH]c3c(C(=O)NCC4CCCO4)sc(=S)n3c2c1 (configuration not stated) | -5% | 25µM* | -44% | -8% | ? | -19%
